# Screening data: PubChem, National Center for Advancing Translational Sciences (NCATS)
# Most compounds without a hit are left out; they make up all but 1.5% or so of the library.
# APEX1 inh: APE1 (human) endonuclease inhibition. P27695. recombinant APE1, TAMRA/BHQ-2 abasic DNA cleavage fluorescence. Potency, µM (titrated, usually from 65.8 µM), for inactives: at the top dose activity change, negative = inhibition, usual class: inhibitors. 0.35% of 350,000 active. AID 2517;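 further: potency means the concentration at half of the fitted maximal effect; plate controls were vehicle for no effect and reference inhibitor for full effect; nearly all actives have a fitted effect of over 55% in size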
# Target sequence (P27695 whole entry, looked up): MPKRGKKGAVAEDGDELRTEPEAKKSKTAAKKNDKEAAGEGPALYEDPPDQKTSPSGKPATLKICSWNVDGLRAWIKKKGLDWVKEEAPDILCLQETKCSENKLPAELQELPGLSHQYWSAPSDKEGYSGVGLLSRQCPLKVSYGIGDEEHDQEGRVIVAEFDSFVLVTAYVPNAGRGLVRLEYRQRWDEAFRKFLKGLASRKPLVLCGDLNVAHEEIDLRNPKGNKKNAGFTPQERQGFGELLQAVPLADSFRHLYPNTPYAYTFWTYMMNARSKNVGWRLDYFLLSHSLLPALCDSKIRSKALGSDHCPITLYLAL
#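 0.75 nM APE1 + cpd, 15 min RT; start w/ 50 nM TAMRA/BHQ-2 THF-abasic dsDNA; kinetic fluor 525/598 nm ×3 reads @60 s; Δ(read3−read1); normalized to DMSO and NSC13755 control wells.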
# PI5P4K alpha inh: blocks human PI5P4K alpha kinase activity; P48426; PI5P4Kalpha enzyme, ADP-Glo luminescence, 60 min; stronger effect = lower value; max response, %; 1.2% of 330,000 active; active means max response of -50% or lower; inconclusive means between -30% and -50%; inactive means -30% or higher; further: value at the top dose of about 77 µM
# Target sequence (P48426 whole entry, looked up): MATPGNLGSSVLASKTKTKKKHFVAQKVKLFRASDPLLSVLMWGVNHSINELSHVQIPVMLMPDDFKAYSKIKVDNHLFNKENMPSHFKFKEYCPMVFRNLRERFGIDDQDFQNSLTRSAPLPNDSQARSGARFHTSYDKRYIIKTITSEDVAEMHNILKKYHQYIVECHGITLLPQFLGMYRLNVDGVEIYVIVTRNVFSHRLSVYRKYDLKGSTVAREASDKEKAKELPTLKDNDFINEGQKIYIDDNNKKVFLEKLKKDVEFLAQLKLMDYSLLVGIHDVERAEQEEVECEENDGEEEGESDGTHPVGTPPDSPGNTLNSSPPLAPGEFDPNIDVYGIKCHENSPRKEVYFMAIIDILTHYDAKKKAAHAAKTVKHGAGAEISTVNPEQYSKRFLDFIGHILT
#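 ADP-Glo luminescence end-point read after a 60 min room-temperature kinase reaction of PI5P4Kalpha plus substrate, initiated with ATP at 5 microM final. Buffer: 0.038 M HEPES pH 7.4, EGTA, 0.1% CHAPS, 5% DMSO.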
# RECQ1 inh-1: inhibitors of human RECQ1 DNA helicase | P46063 | RECQ1 DNA unwinding, red fluorescence kinetic read | Potency, µM (highest dose often 57.3 µM), inactives show top-dose activity, negative = inhibition, most hits filed as inhibitors | 0.54% of 240,000 active | AID 2549;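 further: potency means the concentration at half of the fitted maximal effect; plate controls were vehicle for no effect and no enzyme for full effect; nearly all actives have a fitted effect of over 30% in size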
#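 RECQ1T1 50 nM; forked duplex (20 bp + 30-nt ss tails) 200 nM, ATP 2 mM final; pH 8.0, 2 mM MgCl2, 2.5 ug/ml poly(dI-dC); 15 min compound preincubation; discontinuous kinetic read over 2 h at RT.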
# GCN5L2 inh: blocks human GCN5L2 histone acetyltransferase | Q92830 | GCN5L2 HAT assay, ThioGlo1 CoA-SH fluorescence | Potency, µM (titrated, usually from 58.9 µM), inactives show at the top dose activity change, negative = inhibition, usual class: inhibitors | 0.21% of 390,000 active; further: potency means the concentration at half of the fitted maximal effect
#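 Compounds, pin-transferred from DMSO stocks, meet 20nM GCN5L2 for 15 min before the reaction begins with H3(1-25) peptide (75uM) and acetyl-CoA (70uM). Thiol-reactive ThioGlo1 reports CoA release over 20 min at room temperature.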
# FEN1 inhibitor: human FEN1 inhibition | Recombinant FEN1 flap cleavage, fluorescence, 15 min | 0.35% of 390,000 active | Potency, µM (top dose mostly 114 µM), for the others: top-dose activity change, negative = inhibition, actives largely listed as inhibitors | P39748 | AID 588795; further: potency means the concentration at half of the fitted maximal effect; nearly all actives have a fitted effect of over 65% in size
#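 Quantitative HTS format: each compound was titrated, incubated with 10 nM nuclease for 15 min at room temperature, then challenged with flap substrate at 50 nM final. Signal change over 15 min gave concentration–effect curves.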
# BLM inh: inhibitors of human Bloom syndrome helicase BLM. AID 2528. P54132. Potency, µM (top dose mostly 56.1 µM), for the others: top-dose activity change, negative = inhibition, hits mostly inhibitors. recombinant BLM DNA unwinding, fluorescence dequenching. 0.2% of 350,000 active;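 further: potency means the concentration at half of the fitted maximal effect; plate controls were vehicle for no effect and no enzyme for full effect; nearly all actives have a fitted effect of over 35% in size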
# RECQ1 inh conf: confirmation of human RECQ1 helicase inhibitors | 28% of 610 active | Potency, µM (highest dose often 229 µM), without a hit: at the highest dose activity change, negative = inhibition, hits mostly inhibitors | shares compounds with RECQ1 inh-1 | RECQ1 helicase DNA unwinding, fluorescence; further: potency means the concentration at half of the fitted maximal effect; nearly all actives have a fitted effect of over 45% in size
# ADP FP counter: displaces ADP in a fluorescence polarization counter-screen for RECQ1 hits | ADP fluorescence polarization displacement counterscreen | AID 2711 | 27% of 530 active | shares compounds with RECQ1 inh-1 | Potency, µM (doses to about 228 µM), without a hit: at the highest dose activity change, negative = inhibition, usual class: inhibitors; further: potency means the concentration at half of the fitted maximal effect; nearly all actives have a fitted effect of over 45% in size
# RECQ1 inh-2: confirmation of human RECQ1 helicase inhibitors; shares compounds with RECQ1 inh-1; recombinant RECQ1 DNA unwinding, red fluorescence; Potency, µM (highest dose often 119 µM), inactives show top-dose activity, negative = inhibition, usual class: inhibitors; 15% of 1,100 active; AID 504841; further: potency means the concentration at half of the fitted maximal effect; nearly all actives have a fitted effect of over 50% in size
# * hit, by the source's call; i = inactive; ? = inconclusive; nt = no result shown; [ ] = remark or other dose. Unless noted, the call rests on the fitted dose curve; in most records, active means well fitted curve in the direction sought with a large enough effect; inconclusive means small, poorly fitted or top-dose-only effect, or another doubt; inactive means no such curve, though single readings can be large; an effect the other way counts as inactive or inconclusive. Unless noted, on the % scale 0 is the no-effect control and ±100 the full control effect.
SMILES,APEX1 inh,PI5P4K alpha inh,RECQ1 inh-1,GCN5L2 inh,FEN1 inhibitor,BLM inh,RECQ1 inh-2,others
COc1ccc(Sc2ccc(/C=C3\C(=O)NN(c4ccccc4)C3=O)o2)cc1,-7%,?,10µM*,-28%,-18%,-21%,nt,RECQ1 inh conf=-14%[114 µM]
Nc1ccccc1S(=O)(=O)O,?,nt,0%,nt,nt,nt,nt,
CCNc1ccc(Br)cc(C(=O)/C=C/c2ccc3c(c2)OCO3)c1=O,?,?,?,-4%,?,-25%,?,
COc1ccc(-n2c(C)cc(/C=C/c3nc(O)c([N+](=O)[O-])c(=O)[nH]3)c2C)cc1,?,-52*,?,-5%,?,-25%,?,
O=C1C=CC2=C3c4cc(O)c(O)cc4C[C@]3(O)COC2=C1,10µM*,nt,11µM*,-5%,nt,-11%,nt,RECQ1 inh conf=112µM*;ADP FP counter=6.3µM*
COc1ccc(NC(=O)CN(c2ccccc2)S(=O)(=O)N(C)C)cc1OC,?,nt,?,2%,10%,-2%,?,
CC(=O)N1N=C(c2ccccc2)OC1c1ccc([N+](=O)[O-])s1 (stereo not drawn),?,3,35µM*,-4%,?,5%,?,
COc1cc(/C=C2\Oc3cc(O)ccc3C2=O)ccc1O,-7%,-61*,?,?,?,-9%,79µM*,
CCCSC1=N/C(=C\c2ccc([N+](=O)[O-])o2)C(=O)S1,22µM*,-70*,13µM*,?,35µM*,4%,?,RECQ1 inh conf=-5%[114 µM]
CCOC(=O)C1(CC2CC2)CCN(S(=O)(=O)/C=C/c2ccccc2)CC1,6%,3,?,-15%,-15%,-5%,-17%,
CCO/C=C1\SC(=S)N(c2ccc(Cl)cc2)C1=O,?,-5,?,2%,1%,-6%,nt,
CCC1CCCCN1CCCNC(=O)c1cc2c(=O)n(CC)c3ccccc3c2s1 (stereo not drawn),nt,nt,nt,-4%,-3%,39%,nt,
CC1(C)CC2CC(C)(CN2S(=O)(=O)c2ccc(C(=O)Nc3cc(S(=O)(=O)N4CCOCC4)ccc3Cl)cc2)C1 (stereo not drawn),?,-3,-9%,-4%,-1%,-7%,nt,RECQ1 inh conf=0%;ADP FP counter=8%
CC(=O)NC(=S)Nc1ccc(NC(=S)NC(=O)/C=C/c2ccco2)cc1,?,-17,?,-24%,-2%,-29%,-19%,
Cc1nc2ccc(N=NC3=C(O)CCCC3=O)cc2s1,-5%,-27,1µM*,-12%,-5%,-8%,nt,RECQ1 inh conf=22%[114 µM];ADP FP counter=-7%[91.9 µM]
Brc1cc(Br)c[n+](CCc2ccccc2)c1,nt,nt,nt,nt,17%,nt,nt,
CN(C)c1ccc(-c2nc(Nc3ccncc3)c3ccccc3n2)cc1,5%,nt,?,?,nt,-13%,?,
Cc1ccc(S(=O)(=O)Nc2ccc(Nc3ccccc3)cc2)cc1,-5%,-5,nt,-8%,5%,-9%,nt,
c1csc(Cc2nn3c(-c4ccncc4)nnc3s2)c1,?,nt,10µM*,-19%,?,-27%,-23%,ADP FP counter=0%[91.9 µM]
CC(=O)O[C@@H]1CC2CCC1(C)C2(C)C (stereo partly drawn),0%,nt,nt,nt,nt,nt,nt,
CN(C)c1ccc(C=O)c(O)c1,nt,nt,nt,nt,-12%,nt,nt,
O=C(Nc1nc(-c2ccccc2)cs1)Nc1ccc(F)cc1F,-1%,4,?,-2%,-1%,-12%,-11%,
CC[C@H](C)[C@H](NC(=O)[C@@H](NC(=O)CNC(=O)[C@@H](N)CC(C)C)[C@@H](C)O)C(=O)N1CCC[C@H]1C(=O)NCC(=O)O,3%,nt,0%,-14%,nt,-1%,nt,
CCCc1nc2oc(C(=O)OCC)c(N)c2c2c1COC(C)(C)C2,?,0,?,?,-9%,0%,-9%,
C#CCOCCOCCOCCNc1nc(N2CCOCC2)nc(N2CCN(C(=O)[C@H](Cc3cc4ccccc4[nH]3)n3cc([C@@H](N)C(C)CC)nn3)CC2)n1 (stereo partly drawn),?,2,-13%,4%,17%,3%,nt,
SMILES,APEX1 inh,PI5P4K alpha inh,RECQ1 inh-1,GCN5L2 inh,FEN1 inhibitor,BLM inh,RECQ1 inh-2,others
COc1ccccc1-n1c(SCC(=O)O)nnc1-c1ccc(S(=O)(=O)N2CCCCC2)cc1,3%,nt,-1%,-3%,15%,0%,nt,RECQ1 inh conf=3%;ADP FP counter=2%
Oc1ccc(C2CNCCc3c2cc(O)c(O)c3Cl)cc1 (stereo not drawn),-4%,5,22µM*,-7%,9%,-21%,nt,RECQ1 inh conf=?;ADP FP counter=45µM*
Brc1ccccc1CN1CCC(N2CCCCC2)CC1,-4%,nt,?,-3%,-13%,-5%,-2%,
CCOC(=O)C(=CNc1ccc(-c2ccco2)c(Cl)c1)C(=O)OCC,-3%,-15,?,-8%,-4%,-13%,-27%,
COc1ccc(C2=Nn3c(nnc3-c3ccccc3C(F)(F)F)SC2)cc1O[C@H]1CCOC1,22%,nt,nt,nt,nt,nt,nt,
Cc1ccc(-n2c(C)cc(-c3csc(N)n3)c2C)cc1,5%,?,-4%,3%,-1%,-5%,nt,
COc1cc(-c2nc3n(n2)C(c2ccncc2)C2=C(CCCC2=O)N3)cc(OC)c1OC (stereo not drawn),22%,1,28µM*,-2%,-13%,-4%,1%,
O=C(NCc1ccon1)c1ccc(OC2CCN(CCc3ccccc3)CC2)cc1,-2%,4,17%,-1%,1%,-3%,nt,
CCCCn1c(Cl)nc2c1c(=O)n(C)c(=O)n2C,-3%,0,?,2%,1%,1%,-8%,
CCOc1ccc2nc(SCC(=O)N3c4ccccc4Sc4ccccc43)sc2c1,16%,-3,-1%,5%,-14%,0%,nt,RECQ1 inh conf=-7%;ADP FP counter=15%
CCc1sc(C(C2C(=O)CC(C)(C)CC2=O)C2C(=O)CC(C)(C)CC2=O)cc1[N+](=O)[O-],-7%,?,3.2µM*,-3%,-24%,-4%,-12%,
CCOc1ccc(-c2ccc(SCC(=O)Nc3nnc(CC)s3)nn2)cc1,-2%,-5,-5%,-12%,-3%,-5%,nt,
